Results on 38 compounds are retold here after paper PMC6792352, “Limited Chemical Structural Diversity Found to Modulate Thyroid Hormone Receptor in the Tox21 Chemical Library” (Environmental Health Perspectives, 2019).

Each structure is given as a SMILES string. Structures can show the parent of a compound that is named as a salt.

This assay concerns thyroid hormone receptor (endogenous TRα and TRβ). Also noted: species or system GH3-TRE-Luc (rat pituitary); GH3-TRE-Luc luciferase reporter, antagonist mode against 1 nM T3, loss of signal, qHTS. As to conditions: read-out: Average AC50 (uM) GH3-TRE-Antag, antagonist mode, 1 nM T3, no GH3 cytotoxicity hit.
For `CCC(=O)OCC(=O)[C@@]1(OC(=O)CC)[C@@H](C)C[C@H]2[C@@H]3CCC4=CC(=O)C=C[C@]4(C)[C@@]3(F)[C@@H](O)C[C@@]21C` [Betamethasone dipropionate], the AC50 came out at 27.9 µM.

Regarding `CC(=O)[C@@]1(O)CC[C@H]2[C@@H]3C=C(Cl)C4=CC(=O)CC[C@]4(C)[C@H]3CC[C@@]21C` [Chlormadinone], the AC50 amounted to 30.7 µM.

In the case of `CCCC1C(CC)=CC(CC)=CN1c1ccccc1` (centres unmarked) [3,5-Diethyl-1-phenyl-2-propyl-1,2-dihydropyridine], the concentration at half-maximal activity (AC50) was found to be 53.9 µM.

On to `COC(=O)C(C)N(C(=O)Cc1ccccc1)c1c(C)cccc1C` (centres unmarked) [Benalaxyl], for which the AC50 is above 90 µM.

For `Clc1cccc(C(c2ccc3[nH]cnc3c2)n2ccnc2)c1` (centres unmarked) [Liarozole hydrochloride], the AC50 was 38.6 µM.

For `COc1nc(N)nc2c1ncn2[C@@H]1O[C@H](CO)[C@@H](O)[C@@H]1O` [Nelarabine], the AC50 came to 25.2 µM.

On to `Cc1cccc(N(C)C(=S)Oc2ccc3ccccc3c2)c1` [Tolnaftate], for which the AC50 is above 20 µM.

Consider `Cc1ccc(C(C)c2ccc(C)c(C)c2)cc1C` [1,1-Bis(3,4-dimethylphenyl)ethane], for which the AC50 is 70.8 µM.

Take `CCCCCCCCCC(C)C=O` (centres unmarked) [2-Methylundecanal]: the AC50 is 40.2 µM.

Regarding `CCCCCCCCCCCCCCn1cc[n+](C)c1` [1-Methyl-3-tetradecylimidazolium hexafluorophosphate], the AC50 stood at 68.5 µM.

As to `Cc1cc(CC(=O)O)c(C)n1-c1ccc(Cl)cc1` [Clopirac], the AC50 was 38.5 µM.

In the case of `Cc1ccc(/C(=C\CN2CCCC2)c2ccccn2)cc1` [Triprolidine], the AC50 came to 21.5 µM.

With `CCCCN(CCCC)C(=O)N(CCCC)CCCC` [1,1,3,3-Tetrabutylurea], the AC50 was 22.2 µM.

`CC(=O)O[C@]1(C(C)=O)CC[C@H]2[C@@H]3C[C@H](C)C4=CC(=O)CC[C@]4(C)[C@H]3CC[C@@]21C` [Medroxyprogesterone acetate]: the AC50 amounted to 28 µM.

Regarding `CCCCNc1ccc(C(=O)OCCN(CC)CC)cc1` [Depolipon], the AC50 came to 21 µM.

`CC(C)N(C(=O)COc1nnc(C(F)(F)F)s1)c1ccc(F)cc1` [Flufenacet]: the AC50 was 53.2 µM.

For `O=C(Nc1ccccc1-c1ccc(Cl)cc1)c1cccnc1Cl` [Boscalid], the AC50 is above 100 µM.

Regarding `CCCCCCCCCCCC(=O)N(C)CC(=O)O` [N-Dodecanoyl-N-methylglycine], the AC50 was above 90 µM.

Take `CC/C=C\C/C=C\C/C=C\CCCCCCCC(=O)OCC` [Ethyl linolenate]: the AC50 was found to be 65.3 µM.

As for `O=Cc1ccc(Cl)c([N+](=O)[O-])c1` [4-Chloro-3-nitrobenzaldehyde], the AC50 is 68.3 µM.

Regarding `CC(C)(C)c1cccc(C(C)(C)C)c1O` [2,6-Di-tert-butylphenol], the AC50 was found to be 25.4 µM.

As to `CC(C)=CC1C(C(=O)OC(C#N)c2cccc(Oc3ccccc3)c2)C1(C)C` (centres unmarked) [Cyphenothrin], the AC50 turned out to be 79.9 µM.

As for `O=C(O)c1ccccc1Nc1cccc(C(F)(F)F)c1` [Flufenamic acid], the AC50 came to 29.6 µM.

Consider `CCCCC[C@H](O)/C=C/[C@H]1[C@H](O)CC(=O)[C@@H]1C/C=C\CCCC(=O)O` [Dinoprostone], for which the AC50 is 4.68 µM.

For `CCN(CC)CCNC(=O)c1cc(Br)c(N)cc1OC` [Bromopride], the AC50 is 38.6 µM.

Consider `CCCN1C[C@H](CSC)C[C@@H]2c3cccc4[nH]cc(c34)C[C@H]21` [Pergolide methanesulfonate], for which the AC50 stood at 10.1 µM.

As for `CON(C)C(=O)Nc1ccc(Cl)c(Cl)c1` [Linuron], the AC50 was 61.4 µM.

Consider `CCOc1ccc(O)cc1` [4-Ethoxyphenol], for which the AC50 amounted to 82.5 µM.

On to `OCCN1CCNCC1` [1-Piperazineethanol], for which the AC50 was 74.1 µM.

With `Cc1oc(C)c(C(=O)Nc2ccccc2)c1C` [Methfuroxam], the AC50 is 23.1 µM.

As to `O=C(CCCCCCCCC#CI)Oc1ccccc1` [Phenyl 11-iodo-10-undecynoate], the AC50 is 21.5 µM.

On to `COc1ccc(Nc2ccccc2)c(C)c1` [4-Methoxy-2-methyl-N-phenylaniline], for which the AC50 stood at 52.5 µM.

As for `CCC(=O)Oc1ccc(/C(CC)=C(\CC)c2ccc(OC(=O)CC)cc2)cc1` [Diethylstilbestrol dipropionate], the AC50 stood at 56.1 µM.

With `C(CCOCC1CO1)COCC1CO1` (centres unmarked) [1,4-Butanediol diglycidyl ether], the AC50 came out at 37.9 µM.

`Fc1ccc([C@@]2(Cn3cncn3)O[C@@H]2c2ccccc2Cl)cc1` (racemic) [Epoxiconazole]: the AC50 came out at 41.2 µM.

In the case of `N[C@H](C(=O)O)[C@H](O)c1ccc(O)c(O)c1` [Droxidopa], the AC50 was 29.5 µM.

For `CCCCOc1cc(C(=O)OCCN(CC)CC)ccc1N` [Benoxinate hydrochloride], the AC50 was found to be 11.8 µM.

As to `CCCCCCCCCCC(=O)O` [Undecanoic acid], the AC50 came out at 60.2 µM.
